Drawing on PubChem BioAssay (NCI), this text covers growth for 14 molecules.

Among the test systems are NCI/ADR-RES ovarian; T-47D breast; BT-549 breast; MDA-MB-435 melanoma; SW-620 colon; MCF7 breast; HCT-116 colon; HCC-2998 colon; KM12 colon.
Assay in all cases: NCI-60 one-dose screen, 48 h (100 = growth as untreated, 0 = no growth, -100 = all killed)
Details in all cases: 10 µM unless noted

Compounds without any hit were thinned out: in the full panel of roughly 83,000, 20% have a hit.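 Method: cells in 96-well plates; compound added at one concentration; 48 h incubation; percent growth measured; values under 10 scored active.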 Values without a mark were called inactive. The source made the active and inactive calls.

Consider `N#CCCNc1ccccc1`, for which the growth with NCI/ADR-RES ovarian was 108%; with T-47D breast it was 111%; with BT-549 breast, 108%; in the experiment on MDA-MB-435 melanoma, 98.9%; in the experiment on SW-620 colon, 103%; in the experiment with MCF7 breast, 103%. Further, the growth with HCT-116 colon is 108%; in the experiment on HCC-2998 colon, 106%; with KM12 colon, 113%.
For the molecule `CCNc1nc(Cl)nc(NCC)n1`, the growth was 101% in the experiment with NCI/ADR-RES ovarian; 91% in the experiment on T-47D breast; 108% with BT-549 breast; 94.8% in the experiment with MDA-MB-435 melanoma; 101% in the experiment on SW-620 colon; 98.7% in the experiment on MCF7 breast. Further, the growth in the experiment on HCT-116 colon was 88.1%; in the experiment with HCC-2998 colon, 104%; with KM12 colon, 106%.
For the molecule `Brc1ccc2c(c1)c(-c1nc(-c3c[nH]c4ncccc34)cs1)cn2CCN1CCOCC1`, the growth with NCI/ADR-RES ovarian was 50.3%; in the experiment on T-47D breast, 1.14% (active); with BT-549 breast, 77.6%; with MDA-MB-435 melanoma, 85.7%; in the experiment on SW-620 colon it was 85.8%; with MCF7 breast, 18.3%. Besides, the growth is 68.1% in the experiment on HCT-116 colon, 88.7% in the experiment on HCC-2998 colon and 40.3% in the experiment with KM12 colon.
Take `Cc1cc(N(CCCl)CCCl)ccc1C=Nc1ccccc1-c1ccccc1`: the growth was 59.8% in the experiment with NCI/ADR-RES ovarian; 27.5% with T-47D breast; 83.7% in the experiment on BT-549 breast; 93.5% in the experiment with MDA-MB-435 melanoma; 67% in the experiment on SW-620 colon; 39.1% with MCF7 breast. Besides, the growth with HCT-116 colon is 75.8%; in the experiment with HCC-2998 colon, 96.9%; in the experiment on KM12 colon, 97.3%.
For the molecule `O=C(Nc1ccc(Cl)cc1)Nc1nccs1`, the growth with NCI/ADR-RES ovarian is 8.57% (active); in the experiment with T-47D breast, 40.1%; with BT-549 breast it was 44.1%; in the experiment on MDA-MB-435 melanoma it was -49.4% (active); with SW-620 colon it was 26.4%; in the experiment with MCF7 breast it was 15.2%. Moreover, the growth in the experiment on HCT-116 colon was 41.2%; with HCC-2998 colon, 69.5%; in the experiment on KM12 colon, 34.3%.
For the molecule `COc1ccc2c(c1)c(-c1nc(-c3cn(C)c4ncccc34)cs1)cn2CCN1CCOCC1`, the growth was 30.6% in the experiment on NCI/ADR-RES ovarian; 20% with T-47D breast; 54.7% in the experiment with BT-549 breast; 72.9% in the experiment with MDA-MB-435 melanoma; 55.8% in the experiment on SW-620 colon; 13.5% in the experiment on MCF7 breast. In addition, the growth in the experiment with HCT-116 colon was 34.4%; with HCC-2998 colon it was 95.6%; with KM12 colon, 22.7%.
`C[C@@]12CC[C@@H](O)C[C@@H]1CC[C@H]1[C@H]2CC[C@@]2(C)[C@H](c3ccc(=O)oc3)CC[C@@]12O`: the growth in the experiment with NCI/ADR-RES ovarian is -39.6% (active); in the experiment on T-47D breast it was -18.1% (active); in the experiment on BT-549 breast, -84.2% (active); with MDA-MB-435 melanoma, -81.9% (active); in the experiment with SW-620 colon, -68.3% (active); in the experiment on MCF7 breast it was -27% (active). The growth with HCT-116 colon was -76% (active); in the experiment on HCC-2998 colon, -50.7% (active); in the experiment with KM12 colon it was -87.6% (active).
As for `C[n+]1c(/C=C/c2ccc(N(CCCl)CCCl)cc2)sc2ccccc21`, the growth is 102% in the experiment with NCI/ADR-RES ovarian; 16.8% with T-47D breast; 64.3% with BT-549 breast; 76.1% in the experiment with MDA-MB-435 melanoma; 23.1% with SW-620 colon; 27.3% with MCF7 breast. In addition, the figures for the growth with HCT-116 colon, with HCC-2998 colon and with KM12 colon were 48.4%, 84.4% and 74.8%, respectively.
With `Cn1cc(-c2csc(-c3cn(CCCCN4CCCCC4)c4ccccc34)n2)c2cccnc21`, the growth in the experiment with NCI/ADR-RES ovarian is -17.4% (active); with T-47D breast, 88.4%; in the experiment on BT-549 breast it was 69.2%; with MDA-MB-435 melanoma, -79.6% (active); in the experiment with SW-620 colon, -65.2% (active); in the experiment with MCF7 breast, -65.9% (active). The figures for the growth in the experiment on HCT-116 colon, in the experiment with HCC-2998 colon and with KM12 colon were -90.4% (active), 87.2% and 0.281% (active), respectively.
On to `Nc1ccc(OCCNS(=O)(=O)c2cccc(S(=O)(=O)F)c2)c(Cl)c1`, for which the growth in the experiment on NCI/ADR-RES ovarian was 101%; in the experiment with T-47D breast, 102%; in the experiment with BT-549 breast it was 95.9%; with MDA-MB-435 melanoma it was 98.2%; in the experiment on SW-620 colon it was 106%; with MCF7 breast it was 85.3%. Besides, the growth in the experiment on HCT-116 colon is 95.2%; with HCC-2998 colon, 101%; in the experiment on KM12 colon, 101%.
With `COc1ccc(N(CC(=O)NCCC[Te]c2ccccc2)C(=O)CCSC2=C(C)C(=O)c3ccccc3C2=O)cc1`, the growth with NCI/ADR-RES ovarian was -36.3% (active); in the experiment with T-47D breast, -57.7% (active); in the experiment with BT-549 breast, -18.2% (active); with MDA-MB-435 melanoma, 11.9%; in the experiment on SW-620 colon it was 5.47% (active); in the experiment with MCF7 breast, -22.3% (active). Moreover, the growth with HCT-116 colon is -65.1% (active); in the experiment with HCC-2998 colon, -35.4% (active); in the experiment with KM12 colon, -17.3% (active).
Consider `COC(=O)[C@@]1(C)CC[C@]2(C)CC[C@]3(C)C4=CC(=O)c5c(cc(O)c(O)c5C)[C@]4(C)CC[C@@]3(C)[C@@H]2C1`, for which the growth was 63.4% in the experiment on NCI/ADR-RES ovarian; 54.1% in the experiment on T-47D breast; 82.1% with BT-549 breast; 58.5% in the experiment on MDA-MB-435 melanoma; 60.3% with SW-620 colon; 41.9% in the experiment on MCF7 breast. The figures for the growth in the experiment with HCT-116 colon, in the experiment on HCC-2998 colon and in the experiment on KM12 colon were 31.3%, 76.7% and 50.4%, respectively.
In the case of `CC1(C)N=C(N)N=C(N)N1c1ccc(CCC(=O)Nc2ccc(S(=O)(=O)F)cc2)c(Cl)c1`, the growth in the experiment on NCI/ADR-RES ovarian is 58.4%; in the experiment on T-47D breast, 70.5%; with BT-549 breast, 51%; in the experiment with MDA-MB-435 melanoma it was 37.7%; in the experiment with SW-620 colon it was 24.8%; with MCF7 breast, 15.1%. The growth in the experiment with HCT-116 colon is 26.8%; in the experiment on HCC-2998 colon it was 14.3%; with KM12 colon, 12.2%.
Take `ClC1=C(Cl)C(Cl)(C2(Cl)C(Cl)=C(Cl)C(Cl)=C2Cl)C(Cl)=C1Cl`: the growth in the experiment with NCI/ADR-RES ovarian is 4.66% (active); in the experiment on T-47D breast, -45.4% (active); in the experiment on BT-549 breast, -12.3% (active); with MDA-MB-435 melanoma, -50.9% (active); in the experiment with SW-620 colon it was -52.8% (active); in the experiment on MCF7 breast, -40.9% (active). Besides, the growth in the experiment with HCT-116 colon was -73.4% (active); with HCC-2998 colon it was 52.1%; with KM12 colon, 84.5%.
